Screens as filed in PubChem.
ANO1 activ = mouse TMEM16A channel activation, primary screen; Q8BHY3; HEK293 TMEM16A/YFP-H148Q/I152L, iodide quench fluorescence; stronger effect = lower value; B-score at 10 µM; hit rate 0.3% among 340,000;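 active = fluorescence-ratio B-score plate-corrected deviation score at least 3 library SD below zero, with starting fluorescence score within 5 deviations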;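 note: channel opened by trigger with iodide after compound preincubation; score built on the fluorescence ratio of max minus min over baseline; more negative score means more quench and so TMEM16A activation or potentiation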
NTR1 ag = activates human neurotensin receptor 1 | hit rate 0.17% among 330,000 | activation, % at 20 µM | AID 493036 | NTR1-U2OS beta-arrestin-GFP spot imaging, agonist mode;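 active = activation at or above 40% of the spot to cytoplasm intensity ratio, with at least 20 cells analyzed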;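 note: 0% = DMSO without peptide and 100% = 100 nM NTR1 peptide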
Target sequence (P30989 whole entry, looked up): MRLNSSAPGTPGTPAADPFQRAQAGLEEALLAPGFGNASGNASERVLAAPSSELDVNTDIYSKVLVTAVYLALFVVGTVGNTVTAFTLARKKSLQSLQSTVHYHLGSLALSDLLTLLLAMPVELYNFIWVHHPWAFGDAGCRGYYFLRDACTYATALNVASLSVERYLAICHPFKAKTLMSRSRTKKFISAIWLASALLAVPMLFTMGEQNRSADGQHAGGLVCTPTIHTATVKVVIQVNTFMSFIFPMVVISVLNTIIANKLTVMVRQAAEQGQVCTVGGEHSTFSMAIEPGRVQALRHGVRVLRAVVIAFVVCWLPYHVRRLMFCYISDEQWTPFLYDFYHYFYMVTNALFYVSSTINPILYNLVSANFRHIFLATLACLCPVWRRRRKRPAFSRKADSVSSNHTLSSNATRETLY
MEKK2mut PB1 HTS = signal of MEK5 binding to mutant human MEKK2 PB1 domain | bead flow cytometry, Alexa488-MEK5 binding to MEKK2 mutant | percent response, % at 10 µM | hit rate 0.35% among 290,000; in the data active = percent response above about 24%, passing the limit was not always enough
TMEM16A inh = blocks the mouse calcium-activated chloride channel TMEM16A. Q8BHY3. HEK293 TMEM16A/YFP iodide influx fluorescence, ionomycin. normalized B-score (activity score, 25-100; higher = stronger inhibition) at 10 µM. hit rate 1.2% among 310,000;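 active = ratio plate-corrected score three or more library SD toward inhibition, starting fluorescence score within five deviations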;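 note: score derived from kinetic fluorescence span divided by baseline fluorescence per well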
MEKK2 WT-MEK5 = raises or lowers MEK5 binding to wildtype human MEKK2 PB1 domain. Q9Y2U5. bead flow cytometry, Alexa488-MEK5 binding to MEKK2 WT; actives lie on both sides. binding response (% of control), % at 10 µM. hit rate 1.1% among 290,000; in the data active = binding response below about 67% or above about 130%
MEKK3 PB1 HTS = raises or lowers MEK5 binding to the human MEKK3 PB1 domain; bead-based flow cytometry, Alexa488-MEK5 binding to MEKK3; actives lie on both sides; 0 = blocked by unlabeled MEK5, 100 = vehicle; hit rate 1.4% among 290,000; Q99759; binding response (% of control), % at 10 µM;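 active = binding response more than 3 SD above or below the average of its plate-row segment, actives on both sides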;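 note: Alexa488 bead fluorescence after subtracting the streptavidin-only scavenger bead signal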
MEKK2wt confirm = raises or lowers MEK5 binding to wildtype human MEKK2, retest. binding response (% of control), % at 10 µM. hit rate 2.4% among 5,900. shares compounds with MEKK3 PB1 HTS. AID 1892. bead flow cytometry, Alexa488-MEK5 binding to MEKK2 WT; actives lie on both sides; in the data active = binding response below about 16% or above about 210%; inactive = in between
MEKK2mut confirm = signal of MEK5 binding to mutant human MEKK2, retest; shares compounds with MEKK3 PB1 HTS; bead flow cytometry, Alexa488-MEK5 binding to MEKK2 mutant; percent response, % at 10 µM; hit rate 2% among 5,900; AID 1893; in the data active = percent response mostly above about 71%, no sharp cut-off; inactive = mostly below about 38%;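 note: higher means compound restores mutant binding toward wildtype level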
MEKK3-MEK5 inh = confirmation of inhibitors of MEK5 binding to human MEKK3. shares compounds with MEKK3 PB1 HTS. bead flow cytometry, Alexa488-MEK5 binding to MEKK3; stronger effect = lower value. binding response (% of control), % at 10 µM. hit rate 1.8% among 5,900. AID 1894;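 active = binding response below 72% of control, or above a set upper limit, though filed actives all read lower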;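 note: 100% = DMSO only wells and 0% = binding blocked by excess unlabeled MEK5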
Numbers without * were called inactive; i = inactive; · = no result given; [ ] = remark or other dose. Hits are enriched below; roughly 3.4% of the tested compounds scored in any of these assays.

SMILES	ANO1 activ	NTR1 ag	MEKK2mut PB1 HTS	TMEM16A inh	MEKK2 WT-MEK5	MEKK3 PB1 HTS	MEKK2wt confirm	MEKK2mut confirm	MEKK3-MEK5 inh
COc1cc(NC(=O)COC(=O)c2ccc(C)c(S(=O)(=O)N3CCCCC3)c2)c(C)cc1[N+](=O)[O-]	i	2	0	i	108	146*	105	1	102
NC(=O)c1ccc(NC(=O)COC(=O)C2(c3ccccc3F)CCCC2)cc1	i	0	-2	i	88	73*[inhibitor]	100	1	103
CCn1c2ccccc2c2cc(CNCc3ccc(OC)cc3OC)ccc21	i	29	17	100*	170*	107	175	11	98
CCn1c(CCNC(=O)c2cccs2)nnc1SCC(=O)NC1CCCCC1	i	2	-41	i	0.0*[inhibitor]	1.0*[inhibitor]	94	-8	96
CCOC(=O)COc1ccc(S(=O)(=O)NC2CC2)cc1	i	0	3	i	107	105	·	·	·
O=C(COC(=O)COc1ccc(Cl)cc1)NCCNC(=O)COC(=O)COc1ccc(Cl)cc1	i	0	·	i	·	·	·	·	·
COc1ccc(C(=O)Cn2nc(CNc3ccc(Br)cc3)[n+]3c2CCCCC3)cc1	i	-1	5	i	150*	103	148	20	107
N=c1scc(-c2ccccc2)n1/N=C/c1ccco1	i	3	55*	i	108	103	87	-2	95
COc1cc(/C=C(\C#N)C(=O)NCC2CCCO2)ccc1O (stereo unspecified)	i	-1	0	i	104	117	·	·	·
CC(=O)CN1Cc2ccccc2/C1=N\C(=O)Nc1ccccc1	i	2	-9	i	86	77*[inhibitor]	101	-6	101
O=C(COc1ccc(Cl)cc1Cl)OCC(=O)N1CCCc2ccccc21	i	-1	5	i	82	97	·	·	·
COc1ccc(N=c2oc3ccc(OC)cc3cc2-c2nc3ccccc3[nH]2)cc1	i	2	5	i	105	124*	101	6	100
CCOc1ccc(NC(=O)CN(C)C(=O)CCNC(=O)c2ccc(Br)cc2)cc1OCC	i	2	·	i	·	·	·	·	·
O=C(NC12CC3CC(CC(C3)C1)C2)C1CC(=O)N(c2ccccc2)C1 (stereo unspecified)	i	1	25*	i	100	107	99	-3	99
COc1ccc(-c2nc(CSCC(=O)NC3CCCc4ccccc43)c(C)o2)cc1OC (stereo unspecified)	i	1	-1	i	108	105	·	·	·
COc1ccc(C2NN=C(c3c[nH]c4ccccc34)C2O)cc1 (stereo unspecified)	i	0	213*	i	55*	93	96	-6	99
CN(NS(=O)(=O)c1ccccc1)c1nc2ccccc2nc1C(F)(F)F	i	-1	3	i	106	102	·	·	·
O=C(Nc1ccc(-n2ccc(C(F)(F)F)n2)cc1)Nc1cccc(Cl)c1	i	15	74*	i	245*	141*	109	-4	106
COc1cccc(C(C(=O)NCc2ccco2)N(C(=O)Cn2nnc3ccccc32)C2CC2)c1OC (stereo unspecified)	i	0	-16	i	87	82*[inhibitor]	105	3	103
Cc1noc(C)c1COC(=O)CCc1nc2ccccc2s1	i	0	8	i	127	130*	100	1	98
NCC12CC3CC(C1)CC(c1ccc(Br)cc1)(C3)C2	i	13	21	i	153*	110	133	22	101
CCN(CC)C(=O)COc1ccc(/C(C)=N/NC(=O)c2ccccc2-n2cccc2)cc1	i	0	4	i	107	99	·	·	·
OC(COC(c1ccc(F)cc1)c1ccc(F)cc1)CN1CCc2ccccc2C1 (stereo unspecified)	i	2	1	i	112	136*	115	5	100
COc1ccc(NC(=O)c2cc(Br)c(Br)s2)cn1	i	1	-4	i	99	105	·	·	·
CC(C)N1CCc2c(sc(NC(=O)c3ccc(S(=O)(=O)N4CCc5ccccc54)cc3)c2C(N)=O)C1	i	3	56*	i	196*	107	164	27	99
SMILES	ANO1 activ	NTR1 ag	MEKK2mut PB1 HTS	TMEM16A inh	MEKK2 WT-MEK5	MEKK3 PB1 HTS	MEKK2wt confirm	MEKK2mut confirm	MEKK3-MEK5 inh
CCN1CCN(Cc2ccc(NC(=O)c3cc(NC(=O)c4cncc(-c5cccs5)c4)cc(OC)c3)cc2C(F)(F)F)CC1	·	2	133*	i	362*	118	245*	193*	113
Cc1ccc(S(=O)(=O)NCc2ccncc2)cc1C	i	2	-9	i	93	96	·	·	·
CCOC(=O)c1c(CSc2ccccc2)oc2ccc(O)cc12	i	12	-2	i	101	99	·	·	·
Nc1ccc(Sc2ccc([N+](=O)[O-])cc2)cc1	i	-2	5	i	109	106	·	·	·
CCN(C(=O)CSc1ccccn1)C1CCCCC1	i	2	·	·	·	·	·	·	·
CCN(CC)c1ccc(/C=N/NC(=O)OC)c(O)c1	i	1	1	i	96	97	·	·	·
Cc1[nH]c2ccccc2c1C(=O)COC(=O)C1CC(O)CN1S(=O)(=O)c1ccc(Cl)cc1 (stereo unspecified)	i	6	·	·	·	·	·	·	·
